The values below come from PubChem BioAssay.

Counter-ions that a name gives are not always drawn. Unmarked numbers belong to inactive results. No rule for the calls is given here. Residues, ends and D or L forms follow the SMILES beside them. *: point of attachment. Tfa = O=C(C(F)(F)F)*

The test system of the experiment is Aerobactin synthetase IucA (Klebsiella pneumoniae hvKP1). Description: Biochemical IucA enzyme inhibition primary screen of the Spectrum library (AID 1346200).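 Also: 100% = wells without compound and 0% = wells lacking enzyme.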 Particulars: malachite green pyrophosphate, A620, at 8 µM, hits give low values.
Turning to `C[C@]12CCC(=O)C=C1CCC1C2[C@@H](O)C[C@@]2(C)C1CC[C@]2(O)C(=O)COC(=O)CCC(=O)O` (stereo not given in full), the activity remaining was 123%.

In the case of `Cc1ccc(C)c(OCCCC(C)(C)C(=O)O)c1`, the activity remaining was 116%.

In the case of `CO[C@]12C[C@@H](COC(=O)c3cncc(Br)c3)CN(C)[C@@H]1Cc1cn(C)c3cccc2c13`, the activity remaining is 108%.

As for `O=C1c2ccc(O)c(O)c2C(=O)c2c(O)ccc(O)c21`, the activity remaining is 125%.

With `CO[C@H]1CC(O[C@@H]2/C(C)=C/C[C@@H]3C[C@@H](C[C@]4(CC[C@H](C)[C@@H](C5CCCCC5)O4)O3)OC(=O)[C@@H]3C=C(C)/C(=N/O)[C@H]4OC/C(=C\C=C\[C@@H]2C)[C@]43O)O[C@@H](C)C1O` (stereo not given in full), the activity remaining was 119%.

With `c1ccc2c(c1)CN1CCCC1=N2`, the activity remaining is 99.8%.

In the case of `CCCCC1=NC2(CCCC2)C(=O)N1Cc1ccc(-c2ccccc2-c2nn[nH]n2)cc1`, the activity remaining was 121%.

With `CC(=O)N=c1sc(S(N)(=O)=O)nn1C`, the activity remaining was 86.3%.

Consider `CCCC(=O)Nc1ccc(OCC(O)CNC(C)C)c(C(C)=O)c1` (stereo not given), for which the activity remaining is 120%.

Turning to `CC1(C)Oc2ccc3ccc(=O)oc3c2CC1O` (stereo not given), the activity remaining is 88.1%.

Regarding `NC(N)=Nc1nc(CSCC/C(N)=N\S(N)(=O)=O)cs1`, the activity remaining was 113%.

`NS(=O)(=O)c1cc2c(cc1C(F)(F)F)NC(Cc1ccccc1)NS2(=O)=O` (stereo not given): the activity remaining is 98.7%.

As for `CC(=O)OCC(=O)[C@H]1CCC2C3CCC4=CC(=O)CC[C@]4(C)C3CC[C@@]21C` (stereo not given in full), the activity remaining was 111%.

For `CC(=O)O[C@@H]1CC2C(C)(CC[C@H](O)C2(C)C)C2CC[C@]3(C)C(=CC(=O)O[C@H]3c3ccoc3)C21C` (stereo not given in full), the activity remaining is 95.5%.

As for `Nc1nc2ncc(CNc3ccc(C(=O)N[C@@H](CCC(=O)O)C(=O)O)cc3)nc2c(=O)[nH]1`, the activity remaining was 91.3%.

With `O=C(Cn1ccnc1[N+](=O)[O-])NCCO`, the activity remaining is 111%.

With `C[C@]12CCC(=O)C=C1CCC1C2[C@@H](O)C[C@@]2(C)C1CC[C@]2(O)C(=O)CO` (stereo not given in full), the activity remaining is 113%.

For `Nc1ccc(S(=O)(=O)NC(=O)c2ccccc2)cc1`, the activity remaining was 109%.

On to `CC(=O)Nc1ccc(S(=O)(=O)Nc2ccc([N+](=O)[O-])cc2)cc1`, for which the activity remaining is 111%.

Turning to `O=C(OCC(O)CO)c1ccccc1Nc1ccnc2cc(Cl)ccc12` (stereo not given), the activity remaining is 119%.

With `COc1ccc(-c2cc(=O)c3c(O)c(OC)c(OC)c(OC)c3o2)cc1`, the activity remaining is 93%.

Turning to `CC(C)C(NC(=O)C(Cc1ccc(O)cc1)NC(=O)C(NC(=O)C(F)(F)F)C(C)C)C(=O)O` (stereo not drawn) (Tfa-Val-Tyr-Val-OH; configuration not given here), the activity remaining was 105%.

Consider `C[C@H](N)[C@H](O)c1cccc(O)c1`, for which the activity remaining was 115%.

Take `CC(C)=CCC1=C(O)c2ccccc2C(=O)C1=O`: the activity remaining is 119%.

Take `CC(=O)O[C@@H]1CC(=O)[C@@]2(C)C(CC(=O)[C@]3(C)C2CC[C@@]2(C)[C@H](c4ccoc4)OC(=O)C4OC423)C1(C)C` (stereo not given in full): the activity remaining is 92.3%.

As to `CC(=O)O[C@@H]1CC2C(C)(C)[C@@H](O)CC[C@]2(C)C2CC[C@@]3(C)[C@H](c4ccoc4)OC(=O)[C@H]4O[C@]43[C@@]21C` (stereo not given in full), the activity remaining was 124%.

For `CN[C@@H]1[C@@H](O[C@H]2O[C@H](CO)[C@@H](N)[C@H](O)[C@H]2O)O[C@H]2C[C@@H](N)[C@H](O[C@H]3[C@H](O)[C@@H](O)[C@H](N)C[C@@H]3N)O[C@@H]2[C@@H]1O`, the activity remaining is 124%.

Turning to `CN1C2CC(OC(=O)[C@H](CO)c3ccccc3)C[C@H]1[C@H]1OC21` (stereo not given in full), the activity remaining was 109%.

`C[C@]12CCC3C(CC[C@H]4C[C@H](OS(=O)(=O)O)CC[C@]34C)C1CCC2=O` (stereo not given in full): the activity remaining is 102%.

Take `CCN(CC)CCOc1ccc2c(c1)C(=O)c1cc(OCCN(CC)CC)ccc1-2`: the activity remaining was 118%.

With `COc1ccc(-c2cc(=O)c3c(O)c(OC)c(OC)c(OC)c3o2)cc1OC`, the activity remaining is 80.1%.

Turning to `CCCCCCCCCCC[C@@H](C[C@H]1OC(=O)[C@H]1CCCCCC)OC(=O)[C@@H](CC(C)C)NC=O`, the activity remaining was 112%.

Regarding `O=C1C(=O)c2ccccc2C(O)=C1C1CCC(c2ccc(Cl)cc2)CC1` (stereo not given), the activity remaining was 101%.

Turning to `C=C(CC)C(=O)c1ccc(OCC(=O)O)c(Cl)c1Cl`, the activity remaining was 100%.

As for `O=c1c(O)cc([C@H]2Oc3cc(O)cc(O)c3C[C@H]2O)cc2c([C@H]3Oc4cc(O)cc(O)c4C[C@@H]3O)cc(O)c(O)c12`, the activity remaining is 104%.
